In the supplement of paper PMC4166925:
± gives the standard deviation of the averaged measurements. Whole data set: some 33,000 sequences, median “E-score (dimensionless, -0.5 to 0.5)” near -0.046, cut for the highest 2% near 0.36. The full list was thinned out, with the highest values kept by preference.

Each sequence was assayed on T1, SpTbr T-box DNA-binding domain (GST fusion) (assay: PBM E-score of 8-mer (E-score (dimensionless, -0.5 to 0.5)); Tbr is Tbrain of the sea star Patiria miniata (Pm) or the sea urchin Strongylocentrotus purpuratus (Sp); higher = stronger binding preference). Conditions: the construct has about 5 more residues each side.
T1 sequence: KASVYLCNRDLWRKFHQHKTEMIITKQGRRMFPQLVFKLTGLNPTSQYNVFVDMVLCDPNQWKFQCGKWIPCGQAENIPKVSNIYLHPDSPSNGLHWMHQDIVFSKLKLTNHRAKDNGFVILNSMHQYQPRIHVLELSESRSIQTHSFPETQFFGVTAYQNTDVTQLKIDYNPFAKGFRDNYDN
Protocol: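 Universal protein-binding microarray (Agilent AMADID 016060, 60-bp probes with a 35-bp variable region) incubated with 200 nM GST-fused Strongylocentrotus purpuratus Tbr T-box DNA-binding domain (residues 362-554) in PBS pH 7.5. Scored for every ungapped 8-mer (given with its reverse complement) as E-score (range -0.5 to 0.5; >0.45 counts as bound) and Z-score of median probe intensity. Two replicate arrays (datasets 1 and 2).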
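Further: protein at 200 nM in PBS on universal double-stranded arrays.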

Sequence | PBM E-score of 8-mer
GCTCTCAC | 0.312 ± 0.028
ACCGCTGC | 0.0922 ± 0.006
ACTGAGGA | -0.0611 ± 0.02
ATGCTCTG | -0.168 ± 0.038
ATCTATGC | -0.197 ± 0.03
CAGAGAGA | -0.036 ± 0.025
AGACCTCT | -0.281 ± 0.035
ACGCCTCA | 0.331 ± 0.01
AGTTCCAT | 0.00979 ± 0.0044
GGTGCTAA | 0.4658 ± 0.00059
AAGGAGGG | -0.0491 ± 0.018
ACTGTGAG | 0.269 ± 0.031
ACAAGGTA | 0.0584 ± 0.021
TACGACCA | -0.249 ± 0.12
CGTGACAA | 0.364 ± 0.0037
GGCCACAA | 0.0675 ± 0.11
CTAGTTTC | -0.105 ± 0.053
TAGTGGGA | -0.0317 ± 0.03
ACGACACG | 0.226 ± 0.042
GCACCTGA | 0.386 ± 0.0077
CTCTCAGA | -0.187 ± 0.0034
ATTGTCAA | 0.225 ± 0.019
AAGCGGTG | -0.1161 ± 0.00078
CCTTTGAG | -0.17 ± 0.018
GTGTTGGA | 0.367 ± 0.0068

Sequence | PBM E-score of 8-mer
GGTCAGAC | -0.274 ± 0.051
CCACACTA | 0.279 ± 0.029
GGTTAGCA | 0.257 ± 0.034
ATTGTGAG | 0.25 ± 0.035
CGTTCGTA | -0.134 ± 0.018
ACACCCTC | 0.402 ± 0.016
ATGCCTGC | -0.295 ± 0.061
AATGTGCG | 0.3287 ± 0.0028
AACCTGCC | -0.0535 ± 0.017
CTTCCTCC | -0.204 ± 0.065
GGTCGCGA | 0.335 ± 0.017
AGTCACAT | 0.1318 ± 0.0012
AGATTTCA | -0.0179 ± 0.064
ATGTGCGA | 0.47362 ± 0.00026
TGCATCAA | -0.0456 ± 0.044
CAAGTGTA | 0.249 ± 0.051
AGTCACAC | 0.457 ± 0.0049
CACACATC | 0.4 ± 0.013
TACGCCTA | 0.0945 ± 0.018
ACACCCCA | 0.376 ± 0.013
CCGTTAAC | 0.228 ± 0.007
CGGCTTGC | -0.14 ± 0.0054
CGCGAAGA | 0.371 ± 0.01
CGTTAGGA | -0.0398 ± 0.0099
ATAAGAGC | -0.19 ± 0.022

Sequence | PBM E-score of 8-mer
AACACATT | 0.383 ± 0.024
CCGGCCAA | -0.208 ± 0.042
CACGTGTC | 0.391 ± 0.014
ACCAGTAG | -0.2 ± 0.063
CGGGTGAA | -0.3489 ± 0.0032
GTCAACAA | 0.333 ± 0.0095
AGGTGCTA | 0.4822 ± 0.0033
CGTCACAG | 0.232 ± 0.0032
CAGGACTA | -0.191 ± 0.029
CCTCGCAA | 0.102 ± 0.077
CGGCGCCC | 0.0161 ± 0.043
TACCGGAA | -0.116 ± 0.02
GGTGATAC | 0.221 ± 0.028
AGCACCGC | -0.0167 ± 0.064
AACCTATG | -0.15 ± 0.014
GCACCTAC | 0.352 ± 0.025
AACCTCGG | -0.108 ± 0.049
CGTGTCGA | 0.264 ± 0.013
GGGTGACA | 0.4258 ± 0.0018
GACACCAC | 0.367 ± 0.039
AGTGATAA | 0.278 ± 0.067
CGTAACAC | 0.3104 ± 0.0022
TCACCTGA | 0.3337 ± 0.0032
TAAAGAAA | -0.13 ± 0.11
AAACCTTA | -0.0223 ± 0.025

Sequence | PBM E-score of 8-mer
ATCACGCA | 0.19 ± 0.026
AGCATTAT | 0.00754 ± 0.061
AGTGTCTA | 0.17 ± 0.024
GGTGGCAC | 0.3544 ± 0.0029
AGGTGGAG | 0.158 ± 0.025
CACACCGG | 0.175 ± 0.059
ACCGTCTA | -0.0953 ± 0.012
AGCGCGAT | 0.276 ± 0.009
AGTGCTGA | 0.0461 ± 0.029
CCATACCG | -0.115 ± 0.017
ACTTCACG | 0.312 ± 0.018
ACGCATGG | -0.144 ± 0.018
GCACTTAC | 0.208 ± 0.017
CTCGCGCA | 0.248 ± 0.021
CCGAGACG | -0.121 ± 0.015
CAGACTCA | -0.0949 ± 0.051
CCTCCTCA | 0.0831 ± 0.027
GCGAACGC | 0.3749 ± 0.0018
AAAGTGAA | -0.017 ± 0.029
AACCTTAC | 0.0738 ± 0.012
ATTTCACC | 0.0204 ± 0.024
ACAAGGTC | 0.202 ± 0.026
ATGTCTAG | -0.0188 ± 0.02
ACGCCCAA | -0.049 ± 0.13
CACCTTAG | 0.401 ± 0.04

Sequence | PBM E-score of 8-mer
ATCGTACC | -0.157 ± 0.03
AGTGGCAG | 0.171 ± 0.033
CGTGTAAA | 0.296 ± 0.027
GCCCCTGA | -0.091 ± 0.031
ATGTGCGG | 0.0899 ± 0.0075
AACTTAAT | -0.0641 ± 0.021
ACACTTAC | 0.4 ± 0.024
TCACACGA | 0.387 ± 0.0091
AATGTCAT | -0.162 ± 0.031
ACGTGTTG | 0.367 ± 0.00092
AGTGTGAC | 0.445 ± 0.011
AAACCTGA | -0.00426 ± 0.071
ACTGGAGA | -0.123 ± 0.052
CATCACAG | 0.184 ± 0.0071
ATACCTTA | 0.1245 ± 0.00057
AACTCTGC | 0.164 ± 0.011
ACTGTGAC | 0.237 ± 0.023
ACTCGACA | 0.24 ± 0.029
GATAGCCC | -0.217 ± 0.0042
ACACACCG | 0.224 ± 0.013
CCACACCA | 0.314 ± 0.057
ATCAGGTG | 0.386 ± 0.015
TGCAAGAA | -0.0626 ± 0.014
AGATCACA | 0.342 ± 0.02
ATGTGTCC | 0.144 ± 0.014

Sequence | PBM E-score of 8-mer
AAGCTTAG | -0.108 ± 0.11
CTCGCTAA | 0.232 ± 0.043
CCGATAAA | -0.0119 ± 0.097
ATGTGTGA | 0.4838 ± 0.001
CCACCATC | 0.0489 ± 0.024
ACAGGTGG | 0.316 ± 0.026
ACTGATGG | -0.00902 ± 0.051
CCACACCC | 0.414 ± 0.024
ATTGTCGC | 0.263 ± 0.028
GAGTCGAC | 0.107 ± 0.061
AATCGCAT | 0.113 ± 0.0034
AGTCAAAA | -0.181 ± 0.0086
CATTCGTA | -0.0369 ± 0.038
AGCAACAC | 0.376 ± 0.026
AACACGCT | 0.185 ± 0.073
AATCGCGT | 0.194 ± 0.039
GCTGTAAC | -0.0609 ± 0.029
ATTTAAAT | -0.06656 ± 0.00039
CGGGGCTA | -0.315 ± 0.0072
CGACCCAC | 0.00361 ± 0.024
ACAGAGAC | -0.0676 ± 0.02
GATCGCAC | 0.442 ± 0.0075
CCGACACC | 0.438 ± 0.0068
ATGCGTGA | 0.374 ± 0.0053
GTTCGCCA | 0.158 ± 0.011

Sequence | PBM E-score of 8-mer
ACTCTTTA | 0.0329 ± 0.022
AAGTGTGG | 0.417 ± 0.013
GCTGCGAC | 0.137 ± 0.059
AGGTGTGG | 0.486 ± 0.0081
AAAAGATA | -0.0313 ± 0.063
CGGCCGAA | -0.16 ± 0.027
GCGTTCAC | 0.239 ± 0.011
GACACATA | 0.359 ± 0.005
GAAGTGTA | 0.304 ± 0.0081
ATTACACC | 0.358 ± 0.057
ACCCATTC | -0.15 ± 0.062
ACATATTC | 0.203 ± 0.049
CCTCGCAC | 0.396 ± 0.032
CCACCCTA | 0.0825 ± 0.11
ATGGTGTA | 0.127 ± 0.015
CTCACCTA | 0.385 ± 0.014
ACAAAGGT | 0.119 ± 0.0064
AAAGGTGC | 0.414 ± 0.01
GCGTGTGA | 0.399 ± 0.0074
ATGGGCCG | -0.31 ± 0.017
GAACGATC | 0.0814 ± 0.028
GCGCTAAC | 0.388 ± 0.007
CGTGACAG | 0.217 ± 0.019
CCACCTGC | 0.269 ± 0.0095
GACCTTAA | -0.188 ± 0.0048

Sequence | PBM E-score of 8-mer
CCCGCGAA | 0.371 ± 0.019
AGCTGTGG | 0.129 ± 0.058
CACCTCAG | 0.376 ± 0.0075
AACCTTGC | 0.00568 ± 0.0057
AGTGACAA | 0.397 ± 0.014
CCTCACGC | 0.322 ± 0.036
GTCACCGA | 0.0907 ± 0.0094
ATGCTCAC | 0.277 ± 0.023
CGTGTCAA | 0.4367 ± 0.0011
AATGCAGT | -0.188 ± 0.028
GGTTCGGA | -0.2634 ± 0.0013
ATCCAGAG | -0.25 ± 0.021
GACAACTC | 0.252 ± 0.019
GTGGAAAA | 0.125 ± 0.036
GCCACACA | 0.335 ± 0.0096
AAGACCTC | 0.00991 ± 0.032
CACCTCGG | 0.402 ± 0.0072
ACGTTCAA | -0.145 ± 0.032
GTGTGCTA | 0.268 ± 0.025
CACCTCCA | 0.3876 ± 0.00048
ACAAGTGG | 0.355 ± 0.012
AGCCAGAA | -0.268 ± 0.024
AGTCGCAG | 0.0537 ± 0.061
ACGTGTTC | 0.1884 ± 0.00041
AACCTCCA | -0.135 ± 0.018

Sequence | PBM E-score of 8-mer
AGTGTTGA | 0.351 ± 0.006
ACTGTTAA | 0.261 ± 0.036
AGCACTGA | 0.0628 ± 0.0091
ATTTCGCG | 0.389 ± 0.016
ATTCACTC | 0.115 ± 0.056
CGTTTGGA | -0.0006 ± 0.068
CGTGATAA | 0.27 ± 0.036
GGACACCA | 0.183 ± 0.045
AATGCGTG | 0.253 ± 0.028
ATAGAGCG | -0.0811 ± 0.011
AAGTGTTC | 0.226 ± 0.11
GAGAATAC | -0.0812 ± 0.016
GGACCTCC | -0.327 ± 0.017
CAGGTGAC | 0.425 ± 0.013
AGTTGACC | -0.106 ± 0.098
ACGTGTGA | 0.4797 ± 0.0017
ATGGACAA | 0.101 ± 0.003
ACTTAAGT | -0.0767 ± 0.13
GTCGTCAC | 0.337 ± 0.025
